The nature of assay [1]: qHTS assay to identify small molecule antagonists of the estrogen related receptor (ERR) signaling pathway from Tox21 library - cell viability counter screen (AID 1224834). Also: nearly all actives have a fitted effect of over 30% in size. An outline of the steps:
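ERR reporter cells, 2,000 per well, rested 6 h, then exposed to compound in DMSO for 17.5 hours at 37 C. Viability read as fluorescence after 30 min with CellTiter-Fluor.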

Assay [2] can be described thus: qHTS assay to identify small molecule agonists of the constitutive androstane receptor (CAR) signaling pathway - cell viability counter screen (AID 1224836). Also: nearly all actives have a fitted effect of over 45% in size. The method, boiled down: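 Counter screen multiplexed with the CAR reporter readout: HepG2 cells co-transfected with hCAR and the CYP2B6-2.2kb construct receive a 15-concentration compound series and 0.75 uM PK11195 (final), then CellTiter-Fluor fluorescence is read after 23 h.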

For assay [3], the target named is Nuclear receptor subfamily 1 group I member 3 (Homo sapiens) (UniProt Q14994). In words: qHTS assay to identify small molecule antagonists of the constitutive androstane receptor (CAR) signaling pathway (AID 1224838). Also: nearly all actives have a fitted effect of over 40% in size. An outline of the steps:
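HepG2 cells stably carrying hCAR and a CYP2B6-2.2kb luciferase reporter, seeded 4 hrs before compound (15 concentrations). Stimulated with 50 nM CITCO for 24 hr at 37 C. ONE-Glo luminescence read after 30 min at room temperature.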

Assay [4] has the same target. In words: qHTS assay to identify small molecule agonists of the constitutive androstane receptor (CAR) signaling pathway (AID 1224839). Also: nearly all actives have a fitted effect of over 15% in size. An outline of the steps:
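A 15-concentration quantitative screen uses HepG2 cells co-transfected stably with human CAR and CYP2B6-2.2kb reporter. Treatment lasts 24 h with 0.75 uM PK11195 final present; ONE-Glo luminescence is the signal.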

Assay [5] is described as follows: qHTS assay to identify small molecule antagonists of the estrogen related receptor signaling pathway with the pleiotropic PPARgamma coactivator (PGC) from Tox21 10K library - cell viability counter screen (AID 1224840; active = well fitted cell-killing curve with a large enough effect in the repeat runs, not every such curve was filed as active; also: nearly all actives have a fitted effect of over 40% in size). An outline of the steps: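 PGC/ERR cells (2,000/well) plated 6 h, then compound-treated for 17.5 h at 37 C. Viability measured by CellTiter-Fluor fluorescence after 30 min at 37 C, multiplexed with the pathway assay.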

Assay [6] is described as follows: qHTS assay to identify small molecule antagonists of the estrogen related receptor signaling pathway with the pleiotropic PPARgamma coactivator (PGC) from Tox21 10K library (AID 1224841; call rule not given here; also: actives are mostly falling curves and most rising ones were filed inactive; nearly all actives have a fitted effect of over 50% in size; also: potency is read from the fitted curve at half-maximal effect). An outline of the steps: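 PGC/ERR cell line, 2,000 cells/well, pre-incubated 6 hours at 37 C, then exposed to compounds for 18 hours at 37 C; luciferase read with One-Glo luminescence after 30 min at room temperature.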

A short description of assay [7]: qHTS assay to identify small molecule agonists of the estrogen related receptor signaling pathway with the pleiotropic PPARgamma coactivator (PGC) from Tox21 10K library (AID 1224842). Also: nearly all actives have a fitted effect of over 15% in size. The method, boiled down: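 Luminescence from One-Glo (30 min, room temperature) measured after PGC/ERR cells had 18 h at 37 C with pinned compound (23 nL in DMSO). Cells had been seeded at 2,000 per well and pre-incubated 6 h.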

Assay [8] is described as follows: qHTS assay to identify small molecule agonists of the hypoxia (HIF-1) signaling pathway - cell viability counter screen (AID 1224844; calls by dose curve; also: nearly all actives have a fitted effect of over 50% in size). The method, boiled down: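 HRE-bla ME-180 cells, 2,000/well in 0.5% dialyzed FBS medium, treated 17 h at 37C with compounds. Viability read in the same wells as the bla reporter, by CellTiter-Glo luminescence after 30 min at room temperature.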

The nature of assay [9]: qHTS assay to identify small molecule agonists of H2AX (AID 1224845; active = well fitted activation curve with a large enough effect in the signal ratio in the repeat runs, not every such curve was filed as active; the % refers to the signal ratio). An outline of the steps:
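Phospho-H2AX Ser139 measured by HTRF (ex 320 nm; em 665 and 620 nm) after 24 hr antibody incubation. Compounds, 15 concentrations, 0.76% DMSO, were applied to CHO-K1 cells for 3hr at 37C before lysis.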

Assay [10] is described as follows: qHTS assay to identify small molecule agonists of the hypoxia (HIF-1) signaling pathway (AID 1224846; active = well fitted activation curve with a large enough effect in the signal ratio in the repeat runs, not every such curve was filed as active; the % refers to the signal ratio). An outline of the steps: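 HRE-bla ME-180 beta-lactamase reporter cells in medium with 0.5% dialyzed FBS, pre-incubated 5 h then exposed to compounds 17 h at 37C, 5% CO2; reporter induction read with CCF4-AM FRET substrate.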
A short description of assay [11]: qHTS assay to identify small molecule agonists of H2AX - cell viability counter screen (AID 1224847; calls by dose curve; also: top concentration of the series differs between compounds; nearly all actives have a fitted effect of over 30% in size). The method, boiled down:
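We seed wild-type CHO-K1 cells overnight, treat them for 3 hr at 37C with compounds in 15-concentration series, and quantify remaining viability by CellTiter-Glo luminescence.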

A short description of assay [12]: qHTS assay to identify small molecule agonists of the estrogen related receptor (ERR) signaling pathway from Tox21 library (AID 1224849; calls by dose curve; also: nearly all actives have a fitted effect of over 15% in size). The following applies: ERR reporter cell line, ONE-Glo luciferase, 18 h; at 92.4 µM (top of the series) unless noted. An outline of the steps: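 ERR reporter cells (NTP line) pre-incubated 6 hours at 37 C, then exposed to compounds for 18 hours at 37 C. ONE-Glo luciferase luminescence was read after 30 minutes at room temperature.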

Assay [13] can be described thus: qHTS RealTime-Glo MT Cell Viability Assay in HepG2 cells - 24 hour (AID 1224867). Also: nearly all actives have a fitted effect of over 50% in size. The method, boiled down:
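Real-time, nonlytic viability: 600 HepG2 cells/well mixed with NanoLuc enzyme plus prosubstrate; 5 h settle, compound (DMSO) added by pintool; luminescence monitored over 40 h at 37 C.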

Assay [14] can be described thus: qHTS RealTime-Glo MT Cell Viability Assay in HEK293 cells - 32 hour (AID 1224868). Also: top concentration of the series differs between compounds; nearly all actives have a fitted effect of over 50% in size. An outline of the steps:
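Cells + reagent dispensed (600 cells/well, HEK293) → 5 h at 37 C/5% CO2 → 23 nL compound in DMSO pinned → 40 h at 37 C → luminescence read at 0, 8, 16, 24, 32, 40 h.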

The nature of assay [15]: A CellTox Green Cytotoxicity Assay to monitor cytotoxicity in HEK293 cells - 0 hour (AID 1224869). Also: nearly all actives have a fitted effect of over 50% in size. An outline of the steps:
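HEK293 cells, 600/well, were preincubated 5 hours and then exposed to compounds at 37 C for up to 40 hours. A cell-impermeant cyanine dye staining dead-cell DNA was read by fluorescence at 0, 8, 16, 24, 32 and 40 h time points.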

The nature of assay [16]: qHTS RealTime-Glo MT Cell Viability Assay in HepG2 cells - 40 hour (AID 1224870). Also: nearly all actives have a fitted effect of over 50% in size. The method, boiled down:
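Real-time viability: cells seeded at 600 per well together with NanoLuc and cell-permeant prosubstrate, compounds added after 5 h incubation. Luminescence tracked at 0, 8, 16, 24, 32 and 40 h of exposure.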

The target in assay [17] is Thyrotropin receptor (Homo sapiens) (UniProt P16473). In words: qHTS assay to identify small molecule agonists of the thyroid stimulating hormone receptor (TSHR) signaling pathway (AID 1224843; calls by dose curve; also: nearly all actives have a fitted effect of over 45% in size). An outline of the steps: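 HEK293 cells stably bearing the thyrotropin receptor were plated at 800 cells/well and challenged with compound (30 min, RT). Accumulated cAMP was quantified via cAMP-d2 competing for cryptate-tagged antibody.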
Thyrotropin receptor (Homo sapiens), sequence (P16473 whole entry, looked up): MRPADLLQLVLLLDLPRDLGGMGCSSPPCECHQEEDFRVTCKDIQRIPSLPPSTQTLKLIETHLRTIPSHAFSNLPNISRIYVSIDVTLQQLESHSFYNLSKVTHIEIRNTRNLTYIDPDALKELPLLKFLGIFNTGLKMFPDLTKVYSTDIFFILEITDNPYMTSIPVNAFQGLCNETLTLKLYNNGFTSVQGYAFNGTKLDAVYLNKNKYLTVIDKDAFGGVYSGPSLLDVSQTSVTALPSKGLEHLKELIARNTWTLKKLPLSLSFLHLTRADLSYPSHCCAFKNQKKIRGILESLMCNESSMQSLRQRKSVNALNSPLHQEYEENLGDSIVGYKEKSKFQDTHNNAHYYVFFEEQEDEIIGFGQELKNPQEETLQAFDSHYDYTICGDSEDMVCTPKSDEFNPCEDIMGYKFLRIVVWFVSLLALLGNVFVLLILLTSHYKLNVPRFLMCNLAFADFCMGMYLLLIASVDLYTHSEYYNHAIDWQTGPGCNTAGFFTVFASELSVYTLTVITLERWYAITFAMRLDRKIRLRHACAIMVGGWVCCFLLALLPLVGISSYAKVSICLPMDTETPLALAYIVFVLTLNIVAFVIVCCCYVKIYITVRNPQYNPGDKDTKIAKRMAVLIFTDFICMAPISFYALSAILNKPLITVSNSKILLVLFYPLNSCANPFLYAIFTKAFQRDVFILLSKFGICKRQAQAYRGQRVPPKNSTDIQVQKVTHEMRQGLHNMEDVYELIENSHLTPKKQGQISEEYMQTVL

A short description of assay [18]: qHTS assay to identify small molecule antagonists of the constitutive androstane receptor (CAR) signaling pathway - cell viability counter screen (AID 1224837). Also: nearly all actives have a fitted effect of over 45% in size. The method, boiled down: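 HepG2 cells stably carrying hCAR and CYP2B6-2.2kb reporter, stimulated with 50 nM CITCO and compounds at 15 concentrations for 23 h at 37 C. Viability measured by CellTiter-Fluor fluorescence.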

A short description of assay [19]: qHTS assay to identify small molecule antagonists of the estrogen related receptor (ERR) signaling pathway from Tox21 library (AID 1224848). Also: nearly all actives have a fitted effect of over 50% in size. An outline of the steps:
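Reading was by luminescence 30 min after ONE-Glo addition. Before that, ERR cells at 2,000 per well had rested 6 h at 37 C/5% CO2 and then received pin-tooled compounds in DMSO for 18 h at 37 C.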

The structures appear in SMILES notation. A number with no mark means an inactive call. Records with an inconclusive call do not appear. Calls of active or inactive are those of the source. Unless noted, calls follow the shape of the dose curve; as a rule, active = well fitted curve in the direction sought with a large enough effect in the repeat runs; inconclusive = weak or mixed curves; inactive = no such curve, though single readings can be large; an effect the other way counts as inactive or inconclusive.
% is scaled to controls: 0 for no effect and ±100 for the full control effect.

Nuclear receptor subfamily 1 group I member 3 (Homo sapiens), sequence (Q14994 whole entry, looked up): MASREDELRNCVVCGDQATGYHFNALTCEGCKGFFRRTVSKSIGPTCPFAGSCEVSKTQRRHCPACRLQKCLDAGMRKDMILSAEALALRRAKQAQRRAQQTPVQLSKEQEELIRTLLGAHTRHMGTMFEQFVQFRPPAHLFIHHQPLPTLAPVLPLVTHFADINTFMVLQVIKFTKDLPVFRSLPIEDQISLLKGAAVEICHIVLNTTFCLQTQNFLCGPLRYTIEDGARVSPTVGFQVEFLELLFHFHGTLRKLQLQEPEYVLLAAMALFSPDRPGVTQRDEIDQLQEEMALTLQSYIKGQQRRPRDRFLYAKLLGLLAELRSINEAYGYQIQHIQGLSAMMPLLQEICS

`O=c1oc2ccccc2c(O)c1C1CCCc2ccccc21` (stereo not drawn): the Potency result in assay [1], in [2], in assay [3], in assay [4], in assay [5] and in [8] was “inactive” each time. The Potency result in assay [9], in [11], in assay [13], in assay [14], in assay [15] and in assay [16] was “inactive” throughout. In addition, the Potency in assay [6] was 54.5 µM (active). The result in [7] and in assay [10] was inactive. Further, the activity change, positive = activation in assay [12] was -20.9%.
For the molecule `COC(=O)c1ccccc1S(=O)(=O)NC(=O)Nc1nc(C)cc(C)n1`, the Potency result in [1], in assay [2], in [3], in assay [4], in assay [5] and in assay [17] was “inactive” throughout. The Potency result in [8], in assay [9], in [11], in assay [13], in assay [14] and in [15] was “inactive” in each case. For the same molecule, the Potency result in assay [16] was “inactive”. Further, the outcome in [10] was inactive.
In the case of `CC1=NNC(=O)N(/N=C/c2cccnc2)C1`, the Potency result in assay [1], in assay [2], in [18], in assay [5], in assay [6] and in assay [17] was “inactive” each time. For the same molecule, the Potency entry in assay [8], in [9], in assay [11], in [19], in assay [13] and in assay [15] was “inactive” each time. The Potency result in assay [16] was “inactive”. The outcome in assay [7] was inactive. In assay [12], the activity change, positive = activation was -0.152%.
On to `NC(=O)c1cc([N+](=O)[O-])cc([N+](=O)[O-])c1`, for which the Potency entry in [1], in [2], in assay [18], in assay [5], in assay [17] and in assay [8] was “inactive” in each case. In addition, the Potency entry in assay [9], in assay [11], in [13], in assay [14], in assay [15] and in assay [16] was “inactive” throughout. The molecule was classed as inactive in [10].

The values are drawn from PubChem BioAssay (Tox21).
